Measurements reported in the supplement of paper PMC3545927.
The other results are listed elsewhere or left out. The true hit rate is not given.

B1: HC2364 (peptide)
chain: CAEVPCHIPSAGNASASA
B2: FS-733 (peptide)
chain: CAVFERVSRSAGNASASA
B3: HC834 (peptide)
chain: CAATATPPGSAGNASASA
B4: HC364 (peptide)
chain: CAAKQNVQLIAGNASASA
B5: FS-1055 (peptide)
chain: CAQGGRPPRPAGNASASA
B6: FS-1507 (peptide)
chain: CAADHRFYRYAGNASASA
B7: FS-1300 (peptide)
chain: CAAKQRERRYAGNASASA
B8: FS-1114 (peptide)
chain: CADGGRPPRSAGNASASA
B9: FS-1301 (peptide)
chain: CAAKQRPPRSAGNASASA
B10: HC23 (peptide)
chain: CAMEECVQHLAGNASASA
B11: HC460 (peptide)
chain: CASGPWITPRAGNASASA
B12: FS-1217 (peptide)
chain: CAITSRIIRSAGNASASA
B13: FS-223 (peptide)
chain: CADGGRVSRSAGNASASA
B14: FS-1216 (peptide)
chain: CAITNRPPRSAGNASASA
B15: HC1897 (peptide)
chain: CATTPCSSSWAGNASASA
B16: HC1963 (peptide)
chain: CAEATTPCSGAGNASASA
B17: HC1793 (peptide)
chain: CAREMEECSQAGNASASA
B18: HC1569 (peptide)
chain: CAWETARHTPAGNASASA
B19: HC707 (peptide)
chain: CAPKGPVIQMAGNASASA
B20: HC2041 (peptide)
chain: CAVVNCSMSYAGNASASA
B21: FS-382 (peptide)
chain: CATAARRLRDAGNASASA
B22: FS-878 (peptide)
chain: CATARRHGRDAGNASASA
B23: FS-397 (peptide)
chain: CAAPGRDGRDAGNASASA
B24: HC905 (peptide)
chain: CAGRTGRGKPAGNASASA
B25: FS-1449 (peptide)
chain: CADSSRIKRRAGNASASA
B26: FS-536 (peptide)
chain: CAHKSRKERRAGNASASA
B27: FS-2214 (peptide)
chain: CARKKRLENRAGNASASA
B28: FS-2266 (peptide)
chain: CARKKRIKRRAGNASASA
B29: FS-756 (peptide)
chain: CADISRIKRGAGNASASA

Biological target: furin, P09958
Experiment: furin cleavage Z-score vs untreated control; higher = more cleavage, active = 3.5 or more, inactive = 1 or less, 8 variable residues between constant flanks
Outline: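 Purified furin cleaved 8-mer peptides that were fused to a cDNA oligonucleotide and held on magnetic beads by their N-terminus. Each 0.01 ml reaction used a 1:10 enzyme:substrate ratio in 50 mM HEPES pH 7.5 with CaCl2 and NaCl and ran 7.5, 15 or 30 min. Released DNA was adapter-tagged by PCR and sequenced, and read counts gave abundance. The cleavage Z-score came from log counts against furin-free reactions, lowess-adjusted and scaled by median absolute deviation.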

furin, P09958, sequence (P09958 whole entry): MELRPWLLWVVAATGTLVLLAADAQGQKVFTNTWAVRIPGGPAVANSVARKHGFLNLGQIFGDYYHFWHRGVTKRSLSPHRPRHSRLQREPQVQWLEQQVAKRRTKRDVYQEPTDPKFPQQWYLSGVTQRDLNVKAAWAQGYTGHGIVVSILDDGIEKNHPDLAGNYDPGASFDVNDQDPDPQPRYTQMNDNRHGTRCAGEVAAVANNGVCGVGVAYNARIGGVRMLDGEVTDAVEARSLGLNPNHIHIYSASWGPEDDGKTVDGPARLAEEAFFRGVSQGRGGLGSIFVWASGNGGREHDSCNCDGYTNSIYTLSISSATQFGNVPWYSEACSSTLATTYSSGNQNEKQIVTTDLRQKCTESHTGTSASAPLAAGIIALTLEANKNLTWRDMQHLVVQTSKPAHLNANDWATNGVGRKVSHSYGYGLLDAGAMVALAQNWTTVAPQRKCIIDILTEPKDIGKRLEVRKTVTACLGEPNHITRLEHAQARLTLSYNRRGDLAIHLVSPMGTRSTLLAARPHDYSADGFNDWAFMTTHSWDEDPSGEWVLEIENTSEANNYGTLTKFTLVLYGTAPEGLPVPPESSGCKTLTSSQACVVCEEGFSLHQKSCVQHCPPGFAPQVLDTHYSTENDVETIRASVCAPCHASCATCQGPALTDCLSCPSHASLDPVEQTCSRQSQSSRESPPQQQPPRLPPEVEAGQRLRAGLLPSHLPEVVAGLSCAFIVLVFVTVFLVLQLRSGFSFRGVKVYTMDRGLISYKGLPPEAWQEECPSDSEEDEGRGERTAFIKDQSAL

Sequence | furin cleavage Z-score (7.5 min) | furin cleavage Z-score (15 min) | furin cleavage Z-score (30 min)
B1 | 0.695 (inactive) | 0.0124 (inactive) | 0.569 (inactive)
B2 | 5.52 (active) | 7.31 (active) | 6.35 (active)
B3 | -1.04 (inactive) | -0.000581 (inactive) | -0.987 (inactive)
B4 | 1.11 | 2.16 | -0.868 (inactive)
B5 | -0.328 (inactive) | -0.378 (inactive) | 0.24 (inactive)
B6 | -0.685 (inactive) | -0.762 (inactive) | 0.166 (inactive)
B7 | 9.27 (active) | 10.1 (active) | 7.92 (active)
B8 | 2.6 | 2.51 | 3.55 (active)
B9 | 8.85 (active) | 8.91 (active) | 7.56 (active)
B10 | 0.873 (inactive) | 1.67 | 1.34
B11 | -0.377 (inactive) | 1.52 | -0.355 (inactive)
B12 | 9.87 (active) | 8.44 (active) | 6.88 (active)
B13 | 3.4 | 4.59 (active) | 5.66 (active)
B14 | 2.7 | 5.07 (active) | 2.23
B15 | -0.808 (inactive) | 1.71 | -0.0324 (inactive)
B16 | -1.21 (inactive) | -0.00595 (inactive) | 0.567 (inactive)
B17 | 0.916 (inactive) | -0.677 (inactive) | 1.51
B18 | 0.673 (inactive) | 0.503 (inactive) | -0.633 (inactive)
B19 | -0.0909 (inactive) | 0.949 (inactive) | 0.762 (inactive)
B20 | 0.601 (inactive) | 1.6 | -0.0752 (inactive)
B21 | 1.54 | 3.67 (active) | 3.74 (active)
B22 | 6.42 (active) | 7.12 (active) | 6.27 (active)
B23 | -0.000356 (inactive) | -1.26 (inactive) | -0.555 (inactive)
B24 | -1.05 (inactive) | -0.843 (inactive) | -1.55 (inactive)
B25 | 8.08 (active) | 10.6 (active) | 8.94 (active)
B26 | 1.88 | 4.97 (active) | 3.69 (active)
B27 | 1.32 | 0.582 (inactive) | 0.84 (inactive)
B28 | 13.1 (active) | 14.5 (active) | 11.5 (active)
B29 | 2.64 | 4.17 (active) | 2.27
